High-throughput results (PubChem)
KinaseGlo FLuc – Counterscreen for Luciferase (Kinase-Glo TM) Inhibition; Kinase-Glo luciferase, ATP luminescence, 8 min; Potency, µM (doses to about 38.3 µM), without a hit: at the highest dose activity change, negative = inhibition, usual class: inhibitors; 200,000 compounds, 0.28% hits; further: on the % scale 0 is the no-effect control and ±100 the full control effect; nearly all actives have a fitted effect of over 60% in size
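Compound is pinned into ATP-containing buffer (10 uM ATP, imidazole pH 7.2, 7 mM MgCl2). Kinase-Glo luciferase reagent is then added. Light output is recorded following an 8-min room-temperature incubation.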
HTT aggregate – qHTS Multiplex Assay to Identify Dual Action Probes in a Cell Model of Huntington: Aggregate Formation (GFP) | PC12 HttQ103-GFP aggregates, Acumen cytometry, 40 h | Potency, µM (highest dose often 46.1 µM), for the others: at the highest dose activity change, negative = inhibition, hits mostly inhibitors | 220,000 compounds, 1.1% hits; further: on the % scale 0 is the no-effect control and ±100 the full control effect; nearly all actives have a fitted effect of over 60% in size
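Huntingtin Q103 exon 1–GFP aggregates in induced PC12 cells (100 nM tebufenozide) were quantified by cytometry from lysates, with compounds dosed in titration.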
ALDH1A1 inh – qHTS Assay for Inhibitors of Aldehyde Dehydrogenase 1 (ALDH1A1); Purified ALDH1A1, NADH fluorescence, propionaldehyde substrate; 220,000 compounds, 7.3% hits; Potency, µM (highest dose often 75.3 µM), without a hit: at the top dose activity, negative = inhibition, hits mostly inhibitors; active means well fitted inhibition curve with a large enough effect, not every such curve was filed as active; inconclusive means small, poorly fitted or top-dose-only effect, or another doubt; inactive means no such curve, though single readings can be large or run the other way;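 further: plate controls were no enzyme wells and a reference inhibitor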
Target sequence (P00352 whole entry, looked up): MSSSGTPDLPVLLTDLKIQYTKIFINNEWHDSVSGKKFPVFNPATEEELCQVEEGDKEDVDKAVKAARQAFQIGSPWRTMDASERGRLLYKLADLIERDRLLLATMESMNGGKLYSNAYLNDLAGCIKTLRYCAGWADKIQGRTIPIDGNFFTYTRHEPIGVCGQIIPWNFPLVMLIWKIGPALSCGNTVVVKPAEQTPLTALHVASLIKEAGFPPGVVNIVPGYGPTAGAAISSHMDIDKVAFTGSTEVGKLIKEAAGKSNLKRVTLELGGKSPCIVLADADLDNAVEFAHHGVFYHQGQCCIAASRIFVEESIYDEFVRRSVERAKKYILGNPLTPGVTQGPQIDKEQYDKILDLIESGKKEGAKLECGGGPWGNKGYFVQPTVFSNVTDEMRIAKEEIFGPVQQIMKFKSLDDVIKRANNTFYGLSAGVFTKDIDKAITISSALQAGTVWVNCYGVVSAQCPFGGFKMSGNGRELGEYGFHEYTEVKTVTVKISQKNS
Lamin A splicing – qHTS Assay for Modulators of Lamin A Splicing; HeLa LMNA splicing GFP/RFP minigene ratio, 48 h; 200,000 compounds, 0.01% hits; AID 1487, 2009; Potency, µM (doses to about 46.1 µM), for the others: at the highest dose ratio change, negative = inhibition, most hits filed as inhibitors; active means well fitted inhibition curve with a large enough effect in the signal ratio, with a control signal flat, not every such curve was filed as active; inconclusive means small, poorly fitted or top-dose-only effect, or effect the other way, or a change in a side signal; the % refers to the signal ratio; further: on the % scale 0 is the no-effect control and ±100 the full control effect
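S3 HeLa cells stably expressing lamin A-EGFP splicing minigene plus DsRed2, 600 cells/well, 48 h compound exposure at 37C. Laser-scanning cytometry; analysed as GFP (500-530 nm)/RFP (575-640 nm) total intensity ratio; 0.5% DMSO vehicle.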
HTT ATP protect – qHTS Multiplex Assay to Identify Dual Action Probes in a Cell Model of Huntington: Cytoprotection (ATP) | Potency, µM (doses to about 56.4 µM), for the others: cytoprotection (ATP increase), most hits filed as activators | 230,000 compounds, 0.14% hits | AID 1471, 2008 | PC12 HTT-Q103 induced, cytoprotection, ATP luminescence, 40 h; further: % of control where 0% means no effect; nearly all actives have a fitted effect of over 45% in size
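Rat PC12, Q103 Htt exon1-GFP fusion, ecdysone promoter; tebufenozide inducer 100 nM final; compound titration; qHTS, 1500 cells/well; ATPlite luminescent read.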
HPGD inh – qHTS Assay for Inhibitors of HPGD (15-Hydroxyprostaglandin Dehydrogenase). 15-hydroxyprostaglandin dehydrogenase [NAD(+)] (Homo sapiens), P15428. 150,000 compounds, 4.3% hits. AID 894, 2007. Potency, µM, inactives show at the highest dose activity change, negative = inhibition, hits mostly inhibitors. purified HPGD, NADH fluorescence kinetic, PGE2 substrate; active means well fitted inhibition curve with a large enough effect, not every such curve was filed as active; inconclusive means small, poorly fitted or top-dose-only effect, or another doubt; inactive means no such curve, though single readings can be large or run the other way; further: on the % scale 0 is the no-effect control and ±100 the full control effect
Target sequence (P15428 whole entry, looked up): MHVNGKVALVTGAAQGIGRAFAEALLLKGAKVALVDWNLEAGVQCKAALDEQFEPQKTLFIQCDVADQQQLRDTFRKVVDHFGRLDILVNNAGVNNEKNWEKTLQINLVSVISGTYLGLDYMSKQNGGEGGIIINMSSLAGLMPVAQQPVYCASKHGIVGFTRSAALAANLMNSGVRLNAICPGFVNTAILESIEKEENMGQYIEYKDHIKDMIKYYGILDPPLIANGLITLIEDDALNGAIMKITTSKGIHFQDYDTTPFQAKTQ
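20 nM HPGD preincubated 15 min at room temperature with compound in 50 mM Tris-HCl pH 8, 0.01% Tween 20. Started with 1 mM NAD+ and 30 uM prostaglandin E2; NADH fluorescence (360/450 nm) read 5 times over 30-s intervals, last minus first.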
Numbers without * were called inactive; u = inconclusive; x = no result shown; ! = a repeat was not active; [ ] = dose if it differs, or a comment. Hits are enriched below; roughly 9% of the tested compounds scored in any of these assays. Unless noted, the call rests on the fitted dose curve; in most records, active means well fitted curve in the direction sought with a large enough effect; inconclusive means small, poorly fitted or top-dose-only effect, or another doubt; inactive means no such curve, though single readings can be large; an effect the other way counts as inactive or inconclusive. Potency means the concentration at half of the fitted maximal effect.

SMILES	KinaseGlo FLuc	HTT aggregate	ALDH1A1 inh	Lamin A splicing	HTT ATP protect	HPGD inh
COc1ccc(-c2nnc(SCc3ccccc3F)o2)cc1	-1%	-25%	-14%	-11%	-12%	-10%
COc1ccc(N2C(=O)CC(NCCNc3ccc([N+](=O)[O-])cn3)C2=O)cc1 (stereo not given)	0%	-10%	1.8µM*	u	x	-16%
N#CCCN(/N=C/c1cccnc1)C1=NS(=O)(=O)c2ccccc21	-1%	11%	2µM*	u	-20%	x
O=C(N/N=C/c1ccc2c(c1)OCO2)c1cccs1	13µM*	-2%	2%	8%	x	-11%
CCOC(=O)N1CCC(=NNS(=O)(=O)c2cccc([N+](=O)[O-])c2)CC1	-3%	14%	10µM*	-7%	14%	-13%
COc1ccc(C2=NN(S(=O)(=O)c3ccccc3)C(c3ccccc3)C2)cc1 (stereo not given)	x	-12%[9.22 µM]	x	x	-21%[10 µM]	x
Cc1c(C(=O)NN)nc2ccccn12	1%	-16%	4.5µM*	-14%	14%[1.9 µM]	-12%
O=C(CCN1CCc2ccccc2C1)c1ccc2c(c1)OCCO2	-5%	23%	u	u	10%	u
CC(=O)c1c(C)oc2c1C(=O)c1ccccc1C2=O	3%	7.1µM*	10%	u	-53%[10 µM]	-1%
N#Cc1c(-c2c(Cl)cccc2Cl)noc1/C=C/Nc1ccc(C(=O)O)cc1	-2%	-10%	3.5µM*	x	11%	x
C[C@@H](C(=O)Nc1cccc(S(=O)(=O)N2CCOCC2)c1)N1C(=O)C2CC=CCC2C1=O (stereo not given in full)	1%	u	-3%	x	-18%	x
O=C(Nc1ccc2c(c1)OCO2)c1ccc(Br)c(S(=O)(=O)N2CCCC2)c1	-2%	13µM*	u	u	-7%	-15%
CCN(CC)CCNC(=O)CSc1c2c(nc3cc(Cl)ccc13)CCCC2	9%	u	4%	x	x	x
COc1ccc(/C=C(\C#N)c2n[nH]c(Cn3cncn3)n2)cc1	-1%	6%	-2%	6%[46 µM]	11%[10 µM]	x
Cc1c(NC(=O)CN2C(=O)NC(C)(c3ccc4c(c3)OCCO4)C2=O)c(=O)n(-c2ccccc2)n1C (stereo not given)	x	u	10%	-7%	15%[10 µM]	x
Cc1cccc(CSc2nnc3[nH]c(=O)cc(-c4ccccc4)n23)c1	x	x	x	-6%[46 µM]	x	x
CCOC(=O)C1=C(C)Nc2ccccc2N=C1NC(=O)c1cccc(S(=O)(=O)N(C)C)c1	-1%	6%	0%	-8%	-24%	1%
O=C(COC(=O)c1cc(-c2cccc3ccccc23)nc2ccccc12)NC1CCS(=O)(=O)C1 (stereo not given)	0%	6%	u	-5%	28%[10 µM]	u
O=C(CN1C(=O)NC2(CCCc3ccccc32)C1=O)NCc1ccco1 (stereo not given)	3%	32%	11%	6%	-26%	-8%
Cc1ccc(C(=O)C(C)OC(=O)c2n[nH]c(=O)c3ccccc23)cc1 (stereo not given)	0%	14%	16%	4%	5%	14µM*
CCn1c(SCC(=O)N/N=C/C=C/c2ccco2)nnc1-c1ccccc1	1%	10%	18µM*	u	15%[10 µM]	-10%
CCSC1=NC2(CCCCC2)Nc2sc3c(c21)CCCC3	4%	u	7.1µM*	13%	-30%	4.5µM*
CCC(=O)Nc1ccc(C=C(C(C)=O)C(C)=O)cc1	x	10%[9.22 µM]	x	x	18%[10 µM]	x
CCOC(=O)c1sc(S(C)(=O)=O)c2c1CCc1conc1-2	x	-7%[9.22 µM]	u	u	10%[10 µM]	x
COc1ccc([N+](=O)[O-])cc1NS(=O)(=O)c1cc(C(=O)O)ccc1OC	x	12%[9.22 µM]	x	x	2%[10 µM]	x
SMILES	KinaseGlo FLuc	HTT aggregate	ALDH1A1 inh	Lamin A splicing	HTT ATP protect	HPGD inh
COc1ccc(CCNC(=O)CCC2COc3ccccc3O2)cc1OC (stereo not given)	-2%	-24%	13µM*	4%	-16%	-10%
CCOCCCNC(=O)/C(C#N)=C/c1ccc(Cl)c([N+](=O)[O-])c1	-1%	5%	10µM*	u	-6%	x
CN(C)C(=O)CCCc1nc(-c2ccc(Cl)cc2)no1	-5%	-26%	5%	u	-27%	-13%
Cc1ccc(C(=O)CSc2nnc3c4ccccc4nc(Cc4ccccc4)n23)cc1	-1%	-14%	u	5%	6%[10 µM]	-12%
Cc1nc(SCC(=O)c2cccs2)c2oc3ccccc3c2n1	-4%	-2%	2%	u	-22%	13µM*
[N-]=[N+]=CC(=O)C(Cc1ccccc1)N1C(=O)c2ccccc2C1=O (stereo not given)	-4%	11%[9.22 µM]	2.8µM*	2%	-7%[0.074 µM]	-13%
O=C(CC12CCC(CC1)C2)NCc1ccc2c(c1)OCO2	1%	-4%	-10%	-6%	25%[1.9 µM]	16µM*
C=CCOc1ccc(Br)cc1CNCC	1%	10%	-8%	-7%[46 µM]	x	x
COCCn1c(C)cc(C(=O)COC(=O)c2ccccc2Br)c1C	x	8%	4%	x	-152%	x
O=C(NC(=S)Nc1ccccc1N1CCCC1)c1ccccc1[N+](=O)[O-]	-1%	-4%	u	5%	20%[10 µM]	0%
c1ccc(CSc2nnc(-c3ccncc3)o2)cc1	3%	u	u	u	18%	-18%
CC1(C)CC(=O)C(/C=N/c2ncccc2C(=O)O)=C(O)C1	-4%	-2%	13µM*	11%	10%[10 µM]	u
Cc1cc(C)cc(-n2c(C)cc(C=C(C#N)C#N)c2C)c1	-9%	-8%	1%	6%	-13%	-15%
O=C(NCc1cccs1)c1nn2cccnc2c1Cl	3%	-7%	2%	4%	10%[10 µM]	u
CCCCC(CC)COP(=O)(OCC(CC)CCCC)OCC(CC)CCCC (stereo not given)	x	x	-4%	x	12%	-5%
O=C(CNC(=O)c1ccccc1Br)N/N=C/c1cc(Br)ccc1O	-2%	3.5µM*	3%	x	-152%	x
COc1ccc(-n2nc3c(c2NC(=O)C(=O)N2CCN(C)CC2)CSC3)cc1	x	x	x	19%[46 µM]	x	x
O=C(NCCc1ccc(Cl)cc1)Nc1cccc(Cl)c1	-1%	8.9µM*	-3%	u	-83%	-8%
O=C(CSc1nc2ccccc2[nH]1)NC1CCCc2ccccc21 (stereo not given)	0%	2%	-3%	-9%	-1%[10 µM]	-8%
COc1ccc(C(=O)c2cnc3ccccc3c2-c2ccccc2)cc1	0%	u	1.4µM*	5%	-69%	u
Cc1ccc(NC(=O)c2cc(NC(=O)C3CC=CCC3C(=O)O)ccc2N2CCOCC2)cc1Cl (stereo not given)	1%	21%	1.8µM*	3%	-1%	-8%
CCOC(=O)C1=C(SCC(=O)Nc2ccccc2)NC(=O)C(C#N)C12CCCCC2 (stereo not given)	-5%	16%	13µM*	14%	-3%	-5%
